Laboratory results from PubChem BioAssay (NCI).
About 79,000 compounds went through this panel and 15% of them were active in at least one assay; those are over-represented in the sample as a whole. Active and inactive are the calls of the source. Cut-off read from the data, not from the text of the source: active = growth inhibition above about 70%; inactive = the rest.

Test: NCI Yeast Anticancer Drug Screen. Data for the mec2-1 strain (AID 157)
Details: S. cerevisiae mec2-1 strain, at 50.0 µM, stronger effect = higher value
Outline: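 Yeast mec2-1 mutant treated with compound. Readout: growth inhibition vs vehicle controls.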
In the case of `CCNC(=O)COc1ccc(Cl)cc1Cl`, the growth inhibition is reported as -19.4% (inactive).
In the case of `CCN1CCC(O)(/C=C/c2ccc(Cl)c(Cl)c2)C(C(=O)/C=C/c2ccc(Cl)c(Cl)c2)C1` (centres undefined), the growth inhibition is reported as 99.4% (active).
For `Nc1ccc(-c2ccc(N)cc2S(=O)(=O)O)c(S(=O)(=O)O)c1`, the growth inhibition was -14.2% (inactive).
For `COc1ccc2c(c1)CCc1c(-c3noc4c3CCc3cc(OC)ccc3-4)noc1-2`, the growth inhibition was 19% (inactive).
With `Cc1ccc(NC(=S)N(CCC#N)C2CCCCC2)cc1C` the growth inhibition was -7.55% (inactive).
With `COc1ccc2c(c1)CC1c3c(ccc(OC)c3O)CC2N1C` (centres undefined) the growth inhibition was 91.3% (active).
With `CCN(CC)CCCC(C)Nc1c2ccccc2nc2c(C)cc(Br)cc12` (centres undefined) the growth inhibition was 39.5% (inactive).
With `O=C(O)c1cc2ccc3cccc4ccc(c1)c2c34` the growth inhibition was 70.7% (active).
In the case of `CCOC(=O)NC(=S)Nc1ccsc1`, the growth inhibition is reported as 11.4% (inactive).
For `CC(C)CCC(C)(C)c1cc(O)ccc1O`, the growth inhibition was 99.5% (active).
For `COc1ccc(C(c2cc3c(cc2O)OCO3)N2CCOCC2)c(OC)c1OC` (centres undefined), the growth inhibition was 99.6% (active).
In the case of `CCOC(=O)C1=C(C)NC(C)=C(C(=O)OCC)C1c1c(-c2ccccc2)noc1C`, the growth inhibition is reported as -2.3% (inactive).
For `O=C(CCl)Oc1ccc(Sc2ccc(OC(=O)CCl)cc2)cc1`, the growth inhibition was 98.3% (active).
In the case of `Nc1ccc2[nH]c3ccccc3c2c1`, the growth inhibition is reported as -17.6% (inactive).

Test: NCI Yeast Anticancer Drug Screen. Data for the sgs1 mgt1 strain (AID 161);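 note: 0% = growth of cultures given vehicle only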
Details: S. cerevisiae sgs1 mgt1 strain, at 5.0 µM (retest, dose inferred, filed as 0.5), stronger effect = higher value
Outline: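 Mutant yeast exposed to compound; growth scored against vehicle-only wells.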
For `CCCCCCCCCCCCCCCBr`, the growth inhibition was -10% (inactive).
With `CCCCCCCCCCCC(=O)OCC(C)C` the growth inhibition was 0% (inactive).
For `O[Si](O)(c1ccccc1)c1ccccc1`, the growth inhibition was 10% (inactive).
With `O=C(c1ccccc1)C(C(=O)c1ccccc1)c1ccc2ccccc2n1` the growth inhibition was -2% (inactive).
For `O=C1C=CC(=O)N1c1ccccc1[N+](=O)[O-]`, the growth inhibition was 98% (active).
For `CCCCCCCCCCCC(O)=C1C(=O)CC(O)CC1=O` (centres undefined), the growth inhibition was 48% (inactive).
For `OCCc1cccc2ccc3ccccc3c12`, the growth inhibition was -4% (inactive).
In the case of `O=C1C(=O)C(Cl)=C(Cl)C(Cl)=C1Cl`, the growth inhibition is reported as 1% (inactive).
For `O=C1C=CC2C(=O)c3ccccc3C(=O)C2=C1` (centres undefined), the growth inhibition was 4% (inactive).
With `O=C(N(c1ccc(Cl)cc1)c1ccc(Cl)cc1)C(Cl)(Cl)Cl` the growth inhibition was 14% (inactive).
With `COc1cccc2c1S(=O)(=O)C(c1ccccc1)=CC2=O` the growth inhibition was 55% (inactive).
In the case of `COc1cc(-c2nn3c(=O)n(-c4ccc(Cl)cc4)c(=O)nc3s2)cc(OC)c1OC`, the growth inhibition is reported as 1% (inactive).
With `O=[N+]([O-])C1(CO)COC(CCc2ccccc2)OC1` (centres undefined) the growth inhibition was 2% (inactive).
In the case of `COc1ccc(C(=O)CCc2c[nH]c3ccccc23)c(O)c1`, the growth inhibition is reported as 11% (inactive).
For `CC/C(=C(\CC)c1ccc(OCCN2CCOCC2)cc1)c1ccc(OCCN2CCOCC2)cc1`, the growth inhibition was 67% (inactive).
In the case of `CCCCCCCCCCCN1C(=O)c2ccccc2S1(=O)=O`, the growth inhibition is reported as 0% (inactive).
In the case of `CCCCCCCCCCCC(=O)NN`, the growth inhibition is reported as 6% (inactive).
In the case of `CCN1CCC(O)(/C=C/c2ccccc2)C(C(=O)/C=C/c2ccccc2)C1` (centres undefined), the growth inhibition is reported as 13% (inactive).
With `NC(=S)NNCCC(=O)Nc1ccccc1C(F)(F)F` the growth inhibition was 3% (inactive).
With `NS(=O)(=O)c1ccc(N=Cc2c3ccccc3nc3cc(Cl)ccc23)cc1` the growth inhibition was 16% (inactive).
In the case of `Nc1ccc(O)c(=O)cc1`, the growth inhibition is reported as 0% (inactive).
For `Oc1ccc[nH]c1=S`, the growth inhibition was 3% (inactive).
In the case of `COc1cccc2c1C(=O)c1c(O)c3c(c(O)c1C2=O)C[C@@](O)(/C(C)=N/NC(=O)c1ccc(Cl)c(Cl)c1)C[C@@H]3OC1CC(N)C(O)C(C)O1` (some centres undefined), the growth inhibition is reported as 25% (inactive).
In the case of `O=C1c2ccccc2C(=O)c2c1ccc(O)c2O.[Cu]`, the growth inhibition is reported as 99% (active).
For `CCC(=O)C(C(=O)CC)c1c(OC(=O)c2ccccc2)ccc(O)c1C(=O)OC`, the growth inhibition was 4% (inactive).
For `CC(C)CCCC(C)C1CCC2(C)C3=CCC4C(C)(CCC(O)C4(C)C)C3=CCC12C` (centres undefined), the growth inhibition was 11% (inactive).
For `CCNC(=O)COc1ccc(Cl)cc1Cl`, the growth inhibition was 0% (inactive).
For `CCN1CCC(O)(/C=C/c2ccc(Cl)c(Cl)c2)C(C(=O)/C=C/c2ccc(Cl)c(Cl)c2)C1` (centres undefined), the growth inhibition was 99% (active).
With `Nc1ccc(-c2ccc(N)cc2S(=O)(=O)O)c(S(=O)(=O)O)c1` the growth inhibition was -1% (inactive).
With `COc1ccc2c(c1)CCc1c(-c3noc4c3CCc3cc(OC)ccc3-4)noc1-2` the growth inhibition was 4% (inactive).
For `Cc1ccc(NC(=S)N(CCC#N)C2CCCCC2)cc1C`, the growth inhibition was -6% (inactive).
For `COc1ccc2c(c1)CC1c3c(ccc(OC)c3O)CC2N1C` (centres undefined), the growth inhibition was -6% (inactive).
For `CCN(CC)CCCC(C)Nc1c2ccccc2nc2c(C)cc(Br)cc12` (centres undefined), the growth inhibition was 17% (inactive).
In the case of `O=C(O)c1cc2ccc3cccc4ccc(c1)c2c34`, the growth inhibition is reported as 3% (inactive).
For `CCOC(=O)NC(=S)Nc1ccsc1`, the growth inhibition was 1% (inactive).
With `CC(C)CCC(C)(C)c1cc(O)ccc1O` the growth inhibition was 16% (inactive).
With `COc1ccc(C(c2cc3c(cc2O)OCO3)N2CCOCC2)c(OC)c1OC` (centres undefined) the growth inhibition was 0% (inactive).
With `CCOC(=O)C1=C(C)NC(C)=C(C(=O)OCC)C1c1c(-c2ccccc2)noc1C` the growth inhibition was 18% (inactive).
For `O=C(CCl)Oc1ccc(Sc2ccc(OC(=O)CCl)cc2)cc1`, the growth inhibition was 10% (inactive).
In the case of `Nc1ccc2[nH]c3ccccc3c2c1`, the growth inhibition is reported as -9% (inactive).
